Shown are actives, neighbours in structure and some others; about 2.8% of the full set was active somewhere.
PI5P4K alpha inh – qHTS for Inhibitors of phosphatidylinositol 5-phosphate 4-kinase (PI5P4K); PI5P4Kalpha enzyme, ADP-Glo luminescence, 60 min; active compounds read low; AID 652105, 2013; max response, %; hit rate 1.2% among 330,000; active means max response of -50% or lower; inconclusive means between -30% and -50%; inactive means -30% or higher; further: value at the top dose of about 77 µM
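PI5P4Kalpha ADP-Glo assay; 5 microM ATP final; 60 min RT reaction; HEPES pH 7.4/EGTA/CHAPS, 5% DMSO; controls lacking substrate or enzyme; luminescent end-point.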
Pol kappa inh – qHTS for Inhibitors of Polymerase Kappa; hit rate 0.53% among 400,000; purified Pol kappa, fluorescent DNA synthesis assay, 10 min; Potency, µM (doses to about 107 µM), hits mostly inhibitors
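Inhibition of 10 nM Pol kappa is measured by a fluorescent read-out at 0 and 10 min following addition of 50 nM substrate (final), with a 15-min room-temperature compound preincubation.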
FEN1 inhibitor – qHTS Assay for the Inhibitors of Human Flap endonuclease 1 (FEN1); Recombinant FEN1 flap cleavage, fluorescence, 15 min; Potency, µM (top dose mostly 114 µM), usual class: inhibitors; hit rate 0.35% among 390,000; further: nearly all actives have a fitted effect of over 65% in size
Target sequence (P39748 whole entry, looked up): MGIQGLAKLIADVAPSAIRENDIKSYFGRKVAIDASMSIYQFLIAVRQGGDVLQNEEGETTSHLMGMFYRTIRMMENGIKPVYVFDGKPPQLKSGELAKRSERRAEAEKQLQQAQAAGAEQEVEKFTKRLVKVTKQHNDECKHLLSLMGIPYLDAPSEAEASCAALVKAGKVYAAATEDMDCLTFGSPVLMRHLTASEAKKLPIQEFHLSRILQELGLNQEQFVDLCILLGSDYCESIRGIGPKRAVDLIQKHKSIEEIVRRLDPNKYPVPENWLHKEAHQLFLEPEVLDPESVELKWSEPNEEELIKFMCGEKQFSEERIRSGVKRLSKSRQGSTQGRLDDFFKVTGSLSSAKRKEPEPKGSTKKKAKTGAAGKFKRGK
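Potency values derive from four-parameter Hill fits of normalized qHTS data. The reaction used 10 nM FEN1 preincubated 15 min at room temperature with compound, then 50 nM DNA substrate, read at 0 and 15 min.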
Pol eta inh – qHTS for Inhibitors of Polymerase Eta | hit rate 1.2% among 390,000 | Potency, µM (doses to about 114 µM), actives largely listed as inhibitors | recombinant Pol eta, fluorescent DNA replication assay | DNA polymerase eta (Homo sapiens), Q9Y253
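Pol eta (10 nM) was preincubated with compounds for 15 min at room temperature, after which fluorescent replication substrate (50 nM final) was added to start the reaction. Fluorescence was read kinetically at 0 and 10 min.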
Pol iota inh – qHTS for Inhibitors of Polymerase Iota. DNA polymerase iota (Homo sapiens), Q9UNA4. Pol iota fluorescent replication assay, 10 min. Potency, µM (series often up to 115 µM), actives largely listed as inhibitors. hit rate 1% among 390,000. AID 588590, 2011
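Pol iota at 10 nM preincubated 15 min with compounds at room temperature; reaction started with fluorescent substrate, 50 nM final. Fluorescence read kinetically at 0 and 10 min; buffer-only wells as negative control.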
POLB inh – qHTS Assay for Inhibitors of DNA Polymerase Beta; P06746; Pol beta primer extension/strand displacement, fluorescence kinetic; Potency, µM (doses to about 114 µM), most hits filed as inhibitors; hit rate 1.3% among 340,000
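Preincubation: enzyme (10 nM) with compound, 15 min, RT. Reaction: substrate added to 50 nM final. Reads: 0 and 10 min. Analysis: normalized, Hill fit.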
A number is an active result; – = inactive; ? = inconclusive; · = not tested or not shown; [ ] = another dose, or the depositor's remark. Unless noted, the call rests on the fitted dose curve; in most records, active means well fitted curve in the direction sought with a large enough effect; inconclusive means small, poorly fitted or top-dose-only effect, or another doubt; inactive means no such curve, though single readings can be large; an effect the other way counts as inactive or inconclusive.

SMILES | PI5P4K alpha inh | Pol kappa inh | FEN1 inhibitor | Pol eta inh | Pol iota inh | POLB inh
CC1(C)C(=O)C=C[C@@]2(C)C1C=C[C@@]1(C)C2CC[C@@]2(C)C(c3ccoc3)OC(=O)C3OC312 (some centres undefined) | · | – | · | · | · | ·
CC(=O)c1cccc(NC(=O)COC(=O)c2ccccc2OCc2cccc(Br)c2)c1 | · | – | – | · | ? | ·
C/C(N)=C(/C#N)C(=O)CSc1nnnn1-c1ccc(C)cc1 | · | – | – | ? | ? | –
O=C(O)/C(=C\c1ccc(Br)cc1)c1ccc(S(=O)(=O)N2CCCCC2)s1 | – | – | – | ? | ? | 28.2µM
CCc1ccc(Nc2n[n+](-c3ccccc3)c(-c3c(Cl)cccc3Cl)s2)cc1 | -80 | – | – | – | – | –
CC(=O)c1c(C)[nH]c(C(=O)COc2cc(C)cc(C)c2)c1C | · | – | – | – | – | –
CCc1ccc(NC(=O)c2cc3c(COC(C)=O)cnc(C)c3oc2=O)cc1 | · | – | – | – | – | –
CC(=O)Nc1ccc(NC(=O)CSc2ncnc3sc(C)c(C)c23)cc1 | – | – | – | – | – | –
Cc1[nH]n(-c2ccccc2)c(=O)c1C(c1cc(Cl)ccc1O)c1c(C)[nH]n(-c2ccccc2)c1=O | · | – | ? | ? | ? | –
CCCCCCCCCCCC | · | – | · | · | · | ·
COc1cc(/C=C(\C#N)c2nc3ccccc3[nH]2)cc(Cl)c1OCc1ccccc1Cl | · | – | – | ? | – | 3.2µM
CCn1cc(C(=O)N2CCN(c3ccccc3OC)CC2)c(=O)c2cc(S(=O)(=O)N3CCCCC3)ccc21 | · | – | – | – | – | –
Cc1cccc(-n2cnc3c(c2=O)c2nc4ccccc4nc2n3Cc2ccco2)c1 | – | – | – | ? | ? | 40µM
S=C1SCN(Cc2ccccc2)CN1Cc1ccccc1 | – | – | – | – | – | –
CC(=O)c1cccc(-n2c(CCC(=O)O)ccc2-c2cccs2)c1 | · | – | – | ? | 50.1µM | ?
[O-]c1c[n+](-c2ccc(-[n+]3cc([O-])on3)cc2)no1 | -56 | – | – | 45µM | ? | 7.1µM
Cc1oc(C)c2c(=O)cc(-c3ccc4c(c3)OCO4)cc(OC(=O)c3ccccc3Br)c12 | · | ? | – | ? | ? | ?
Cc1ccc2c(CC(=O)Nc3ccc(S(=O)(=O)Nc4nc(C)cc(C)n4)cc3)coc2c1 | · | – | – | – | – | –
COc1cccc(-n2cc(C(=O)Nc3ccccc3C(N)=O)c3ccccc3c2=O)c1 | · | – | – | – | – | –
CCOc1ccc(C2C(C#N)=C(N)SC(N)=C2C#N)cc1OCC | -51 | – | – | – | – | –
Cc1cc(C)c(S(=O)(=O)NCCSCc2ccco2)c(C)c1 | – | ? | – | 20µM | 22µM | ·
Cc1cccc2cc(/C=N/Nc3ccc(C(=O)O)cc3)c(Cl)nc12 | – | – | ? | ? | – | ?
Cc1cc(=O)c2cc3nc(-c4cccnc4)oc3c(Br)c2o1 | · | · | · | · | · | 40µM
C=CCN(C(C(=O)OC)C(C)C)S(=O)(=O)C=C (centres undefined) | · | – | – | · | – | ·
CC(=O)Nc1cc(N=Cc2ccc(O)cc2O)c(Cl)cc1Cl | ? | – | – | 45µM | ? | –
SMILES | PI5P4K alpha inh | Pol kappa inh | FEN1 inhibitor | Pol eta inh | Pol iota inh | POLB inh
COC(=O)C1=CO[C@@H](O[C@@H]2OC(CO)[C@@H](O)[C@@H](O)[C@@H]2O)C2C1CC[C@]2(C)O (some centres undefined) | – | – | – | – | – | ·
CCN1CCN(C2=CC3=CC(=C(C#N)C#N)CCC3CC2)CC1 (centres undefined) | – | – | – | – | ? | –
CCNC(=O)C1CCCN(C(=O)c2ccc3ccccc3c2)CC1 (centres undefined) | – | · | · | · | · | ·
O=C(CSc1nnc(NC(=O)c2ccccc2Cl)s1)Nc1ccc2c(c1)oc1ccccc12 | · | · | · | · | · | 32µM
COc1ccc(NC(=O)CCn2c(=S)[nH]c3ccccc3c2=O)cc1Cl | – | · | · | 35µM | · | ·
Cn1c(SCC(=O)c2ccc(O)c(O)c2)nnc1-c1cccs1 | – | 79µM | – | 22µM | 28µM | 3.5µM
COc1ccc(Cl)cc1NC(=O)CCn1nc(C)cc1C | · | – | – | – | ? | 31.6µM
O=C(COC(=O)c1ccc2ncsc2c1)Nc1ncc(Cl)cc1Cl | – | – | – | 8.9µM | ? | –
CC1=NN(c2ccccc2)C(=O)C1N=Nc1ccc(N)cc1 (centres undefined) | – | – | – | – | ? | 22µM
N#CCCn1c(=O)c(-c2ccc(Cl)cc2)nc2cnc(N3CCNCC3)nc21 | · | – | · | · | · | ·
Cc1ccc(-n2nnnc2SCC(=O)NNC(=O)c2ccc([N+](=O)[O-])cc2)cc1 | – | ? | – | ? | ? | 5.62µM
CNC(=O)c1c(O)c2cccc3c2n(c1=O)CCC3 | – | – | – | – | – | –
CCc1ccccc1NC(=O)CNC(=O)CSC(=S)N1CCCC1 | – | – | – | – | – | ·
N#Cc1c(-c2ccccc2)[nH]c(=S)[nH]c1=O | -62 | – | – | – | – | –
COc1ccc(-c2ccccc2NC(=O)C2CCCN(Cc3ccc(C)o3)C2)cc1 (centres undefined) | – | – | – | – | – | –
Cc1ccc(O)c(N=CC2=C(O)c3ccccc3C2=O)c1 | ? | – | – | 18µM | ? | ?
C=CCn1c(SCC(=O)c2ccc(O)c(O)c2)nnc1-c1cccc(OC)c1 | – | 32µM | – | 11µM | ? | ·
CC(=O)c1cccc(S(=O)(=O)NC(C)C2CC3CCC2C3)c1 (centres undefined) | ? | – | – | ? | ? | 22µM
COc1cc(/C=C2/C=Cc3ccccc32)ccc1N(C)C | · | ? | – | · | 71µM | ·
COc1ccccc1CNC(=O)C(C)Sc1ccsc1[N+](=O)[O-] (centres undefined) | – | – | – | 40µM | ? | –
COc1ccc(C(=O)CC(=O)C(=O)Nc2ccc([N+](=O)[O-])cc2C)cc1 | – | – | – | – | – | –
CCc1nc2oc3cc(OC)ccc3c(=O)c2c(=O)n1Cc1ccco1 | ? | – | – | – | ? | 25µM
O=[N+]([O-])c1ccccc1/C=C/c1ccnc2ccccc12 | · | – | – | · | ? | ·

Screening results as filed in PubChem.
